High-throughput results as filed in PubChem BioAssay.
H9c2 protect – protects H9c2 cardiomyocytes from peroxide injury | H2O2 injury protection, ATPLite, 2 h | protection from H2O2 cell death, % at 20 µM | hit rate 0.63% among 360,000 | AID 588492;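 active = compounds giving at least 50% protection of heart cells from peroxide-induced death in the single-dose screen, raw or plate-pattern-corrected value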;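 also: 0% = DMSO wells with peroxide and 100% = DMSO wells without peroxide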
MIN6 prolif – induces beta-cell replication in MIN6 cells | MIN6 cells proliferation, ATPlite luminescence, 48 h; cells starved in 0.2% serum; 100% = growth in 10% serum | proliferation, % at 10 µM | hit rate 0.29% among 330,000 | AID 2380;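 active = compounds whose signal lies at least 3.5 SD above the mean of all wells on their plate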;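 also: 0% = DMSO-treated cells in low-serum medium and 100% = 10% serum control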
pCIP destab – p/CIP protein destabilization; F442A p/CIP-EGFP cells, EGFP fluorescence, 16 h; Q05BA5; hit rate 0.01% among 290,000; decrease of EGFP signal, % at 10 µM;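 active = EGFP signal decrease of at least 30% at 10 µM or well 3 SD below plate mean, unless failing retest; inactive = the rest, including hits failing retest or dose response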
CR mimetic SO – caloric restriction mimetics inhibiting age-related superoxide in yeast; hit rate 0.18% among 330,000; superoxide response (% of plate mean), % at 10 µM; S. cerevisiae aged cells, superoxide DHE fluorescence; active compounds read low; AID 2690;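 active = superoxide response under a set limit, about three screen SD below normal, cut at about 65% in these data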;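 also: yeast aged for seven days with compound at 30 °C before DHE staining; 100% = average MFI of all compound-treated wells on the plate with controls excluded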
V-ATPase pHluor – yeast V-ATPase proton transport regulation by pHLuorin; S. cerevisiae, pHLuorin cytosolic pH fluorescence; response, % at 10 µM; hit rate 0.37% among 350,000; AID 504577; in the data active = response mostly above about 7.3%, no sharp cut-off; inactive = mostly below about 5.4%; also: actives read high
HSV augment – increases HSV replication in cells; maximum fold increase; HSV replication augmentation in cells, fold increase; hit rate 0.005% among 220,000; in the data active = maximum fold increase above about 1.5; tested in PC3 cells
Numbers without * were called inactive; i = inactive; · = no result shown. Rows were chosen to be rich in hits. Some 1.4% of all compounds tested hit in one or more screens of this group.

SMILES	H9c2 protect	MIN6 prolif	pCIP destab	CR mimetic SO	V-ATPase pHluor	HSV augment
NC(=O)c1ccc(N=Cc2ccc([N+](=O)[O-])s2)cc1	-28	·	-2	84	113*	i
Cc1ccc(NC(=O)NC(=O)CSc2nnc(-c3ccc(Cl)cc3Cl)n2N)c(C)c1	-1	0	-10	102	14*	i
Cn1cc(-c2coc3c(C(=O)NCc4ccco4)cccc23)cn1	3	·	·	·	·	·
COc1ccc(C(=O)Nc2ccc(S(=O)(=O)Nc3nccc(C)n3)cc2)cc1	4	-1	9	105	2	·
CCc1cc(=O)n2[nH]c(-c3ccccc3)c(-c3ccccc3)c2n1	11	-4	-4	98	-3	·
COc1ccccc1C(=O)NNC1=C(C(=O)C(F)(F)F)CCC1	67*	-4	-6	106	2	i
Cc1ccnc2nc(C(=O)OCC(=O)c3c[nH]c4ccccc34)nn12	10	-3	-5	102	2	i
Oc1c(Cl)cc(Cl)cc1/C=N/Nc1ncc(Br)cn1	59*	-4	10	119	-1	i
CC(=O)c1ccc(NC(=O)CN2C(=O)COc3ccc(S(=O)(=O)N4CCCC4)cc32)cc1	-3	-1	-1	82	-1	·
O=C(CCC(=O)Nc1ccc(Br)cc1)N/N=C/c1cc([N+](=O)[O-])ccc1O	54*	-3	2	105	1	i
CCOC(=O)C(C(C)C)C(N)Cc1ccc(F)cc1 (configuration not stated)	2	-1	10	122	·	i
Nc1c(-c2ccccc2)cnn1-c1ccc(C(=O)O)cc1	-3	0	-18	119	10	i
CCSc1nc2sc3c(c2c(=O)[nH]1)CCCC3	-7	3	-16	100	1	i
COc1ccc(NC(=O)N2c3ccc(OC)cc3C(C)=CC2(C)C)cc1	-10	-1	-2	85	-2	i
CC(C)(C)c1nn(-c2ccccc2)c2[nH]c(=O)c(C=O)cc12	57*	-5	-12	92	-2	·
Cc1c(Br)c([N+](=O)[O-])nn1CC(=O)NCc1cccnc1	1	-2	-6	93	2	i
Cn1c2ccccc2c(=O)c2ccc(NCc3ccc4c(c3)OCO4)cc21	71*	·	·	·	1	·
CN1CCN(C2=C(Cl)C(=O)c3ccccc3C2=O)CC1	-20	·	·	·	3	·
O=C(CCc1nc2ccccc2c(=O)[nH]1)Nc1ccc(N2CCCCC2)cc1	50*	0	-1	101	1	i
N#C/C(=C\c1ccc(O)c(O)c1)C(=O)N1CCCC1	49	-1	12	88	-6	i
O=C(CNC(=O)c1ccc(F)cc1)N/N=C/c1cc(Br)ccc1OC(=O)/C=C/c1ccco1	80*	-6	3	112	0	i
Cc1ccc(-c2nn3c(C)nnc3s2)cc1NC(=O)c1ccc(-c2cccc(Cl)c2)o1	65*	-3	-16	·	0	i
CCC(=O)OCCNc1cc(SCCC(=O)OC)c2nonc2c1[N+](=O)[O-]	54*	-3	4	148	2	i
CCc1nc(SCC(=O)NC2CCCC2)c2oc3ccccc3c2n1	-8	0	-9	115	-5	·
CCOc1ccc(S(=O)(=O)N(C)C)cc1-c1nc2c(C(C)(C)C)nn(C)c2c(=O)[nH]1	21	1	-15	105	-2	i
SMILES	H9c2 protect	MIN6 prolif	pCIP destab	CR mimetic SO	V-ATPase pHluor	HSV augment
CC(OC(=O)c1cc(-c2cccnc2)nc2ccccc12)C(=O)Nc1ccc2ccccc2c1 (configuration not stated)	67*	1	-8	109	-1	i
O=[N+]([O-])c1ccc(SCc2ccco2)cc1N1CCOCC1	-2	-1	-5	104	0	i
Cc1cc(N=Cc2c(O)ccc3cc(Br)ccc23)no1	66*	·	-10	99	3	i
COc1cc(/C=C2\SC(=S)N(c3cccnc3)C2=O)ccc1O	1	-3	6	96	-1	2.8*
CCCOC(=O)COC(=O)c1ccccc1NC(=O)c1ccccc1	7	-1	-22	100	20*	i
COc1ccc([N+](=O)[O-])cc1NC(=O)C(C)OC(=O)Cn1[nH]c(=O)c2ccccc2c1=O (configuration not stated)	58*	5	·	95	0	·
